Records with an inconclusive call do not appear. Calls of active or inactive are those of the source. How the source made its calls, unless noted: active means hit-call score of the fitted dose curve at least 0.9, where 1 is the maximum; inconclusive means response in the unintended direction; inactive means score below 0.9.
Legend:
[1] = ATG_TAL_CIS: Attagene CIS-FACTORIAL HepG2 Assay for human TAL Basal Promoter (AID 2282966; active means hit-call score of the fitted dose curve at least 0.9, where 1 is the maximum; inactive means score below 0.9;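 further: background control endpoint measuring basal TAL promoter reporter mRNA not a specific factor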); details: HepG2 Attagene cis-factorial TAL promoter reporter; actives raise or lower the signal
Outline: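 Human hepatoma HepG2 cells, transfected with promoter-regulated reporter units, were treated 24 h. Reporter transcript levels, measured through RT-PCR and capillary electrophoresis, were fitted for gain or loss relative to DMSO.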

[2] = ATG_TGFb_CIS: Attagene CIS-FACTORIAL HepG2 Assay for human Transforming Growth Factor (TGF) (AID 2282967; active means hit-call score of the fitted dose curve at least 0.9, where 1 is the maximum; inactive means score below 0.9); details: HepG2 Attagene CIS TGFb reporter, mRNA transcription; actives raise or lower the signal
Outline: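 Endogenous TGFB1-linked transcription factor activity read as reporter mRNA via RT-PCR and capillary electrophoresis, 24 h after dosing transiently transfected HepG2 cells. Gain or loss of signal fitted relative to DMSO.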

[3] = ATG_VDRE_CIS: Attagene CIS-FACTORIAL HepG2 Assay for human Vitamin D Receptor Element (VDRE) (AID 2282968; active means hit-call score of the fitted dose curve at least 0.9, where 1 is the maximum; inactive means score below 0.9); details: HepG2 VDRE cis-reporter transcription, actives raise or lower the signal
Outline: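 Steps: transfect HepG2 with multiple reporter transcription units; dose chemicals 24 h; isolate RNA; RT-PCR; label with 6-FAM primer extension; HpaI digest; capillary electrophoresis. Curves fitted both directions against DMSO.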

[4] = target: Nuclear receptor subfamily 1 group I member 3 (Homo sapiens) (UniProt Q14994); assay: ATG_CAR_TRANS: Attagene TRANS-FACTORIAL HepG2 Assay for human Constitutive Androstane Receptor (CAR) (AID 2282969); details: HepG2 Attagene TRANS-FACTORIAL CAR reporter;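 further: activators raise reporter mRNA above DMSO so AC50 marks induction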
Outline: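 Steps: transient transfection of HepG2 with multiple GAL4-UAS reporter units; 24 h compound incubation; RNA isolation, RT-PCR, 6-FAM primer extension, HpaI digest; capillary electrophoresis. Gain-of-signal relative to DMSO negative control.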

[5] = target: Steroid hormone receptor ERR1 (Homo sapiens) (UniProt P11474); assay: ATG_ERRa_TRANS: Attagene TRANS-FACTORIAL HepG2 Assay for human Estrogen-Related Receptor alpha (ERRa) (AID 2282971); details: HepG2 Attagene TRANS reporter, ERRa transactivation
Outline: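 Signal gain relative to DMSO for an ERRa-Gal4 chimeric receptor, read as reporter mRNA by RT-PCR/capillary electrophoresis. Human HepG2 liver cells, transient multiplex reporter transfection, 24 h chemical exposure.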

[6] = target: X-box-binding protein 1 (Homo sapiens) (UniProt P17861); assay: ATG_Xbp1_CIS: Attagene CIS-FACTORIAL HepG2 Assay for human X-box Binding Protein 1 (XBP1) (AID 2282972; active means hit-call score of the fitted dose curve at least 0.9, where 1 is the maximum; inactive means score below 0.9); details: HepG2 XBP1 cis-element reporter, Attagene multiplex; actives raise or lower the signal
Outline: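 Reporter transcripts were quantified by RT-PCR with fluorescent primer extension and capillary electrophoresis after 24 h chemical exposure. Cells: transiently transfected HepG2 carrying cis-regulated reporter constructs; data fitted bidirectionally relative to DMSO.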

[7] = target: Androgen receptor (Homo sapiens) (UniProt P10275); assay: ATG_AR_TRANS: Attagene TRANS-FACTORIAL HepG2 Assay for human Androgen Receptor (AR) (AID 2282973); details: HepG2 Attagene TRANS-FACTORIAL AR reporter transcription
Outline: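 Chimeric nuclear receptor–Gal4 activity was assessed in human HepG2 hepatocytes after 24 h chemical dosing. Induced reporter mRNA was detected via labelled RT-PCR fragments on capillary electrophoresis, and gain of signal was analysed against DMSO.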

[8] = target: Estrogen-related receptor gamma (Homo sapiens) (UniProt P62508); assay: ATG_ERRg_TRANS: Attagene TRANS-FACTORIAL HepG2 Assay for human Estrogen-Related Receptor gamma (ERRg) (AID 2282977); details: HepG2 Attagene TRANS reporter, ERRg transactivation;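 further: hits increase reporter signal over DMSO so potencies reflect activators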
Outline: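 Exogenous NR-Gal4 chimera activity measured as reporter transcript induction after 24 h in transiently transfected HepG2 cells. RNA reverse-transcribed, PCR-amplified, 6-FAM-labelled and resolved by capillary electrophoresis; increase over DMSO baseline.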

[9] = target: Oxysterols receptor LXR-alpha (Homo sapiens) (UniProt Q13133); assay: ATG_LXRa_TRANS: Attagene TRANS-FACTORIAL HepG2 Assay for human Liver X Receptor alpha (LXRa) (AID 2282980); details: HepG2 Attagene TRANS reporter, LXRa transactivation
Outline: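 In this multiplexed TRANS system, compounds act on HepG2 cells carrying GAL4-UAS reporter units and a receptor-GAL4 fusion for 24 h. Induced reporter RNA is amplified, fluorescently labelled and sized by capillary electrophoresis, with DMSO as baseline.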

[10] = target: Hepatocyte nuclear factor 4-alpha (Homo sapiens) (UniProt P41235); assay: ATG_HNF4a_TRANS: Attagene TRANS-FACTORIAL HepG2 Assay for human Hepatocyte Nuclear Factor 4 alpha (HNF4a) (AID 2282982); details: HepG2 HNF4a transactivation reporter, mRNA readout
Outline: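 In this trans-factorial format, a chimeric HNF4a-GAL4 fusion drives a GAL4-UAS reporter in transfected HepG2 liver cells. After 24 h treatment, reporter mRNA induction is measured by RT-PCR with capillary electrophoresis, relative to DMSO.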

[11] = ATG_M_06_TRANS: Attagene TRANS-FACTORIAL HepG2 Assay for M06 Transcription Factor (Internal Marker) (AID 2282983); details: HepG2 Attagene TRANS M06 internal marker reporter
Outline: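 Multi-reporter-transfected HepG2, 24 h treatment; reporter transcripts quantified via RT-PCR, primer-extension labelling and CE. DMSO-normalized gain-of-signal fit.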

[12] = ATG_M_32_TRANS: Attagene TRANS-FACTORIAL HepG2 Assay for M32 Transcription Factor (Internal Marker) (AID 2282984); details: HepG2 Attagene TRANS M32 internal marker reporter
Outline: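 After 24 h dosing of transfected HepG2 cells, total RNA was reverse-transcribed, reporter sequences PCR-amplified, 6-FAM labelled by primer extension and HpaI-digested before capillary electrophoresis. Signal increase over DMSO was fitted.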

[13] = target: Transcriptional activator Myb (Homo sapiens) (UniProt P10242); assay: ATG_Myb_CIS: Attagene CIS-FACTORIAL HepG2 Assay for human Myeloblastosis (Myb) Proto-Oncogene Transcription Factor (AID 2282986; active means hit-call score of the fitted dose curve at least 0.9, where 1 is the maximum; inactive means score below 0.9); details: HepG2 Attagene CIS-FACTORIAL Myb reporter transcription; actives raise or lower the signal
Outline: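 In this HepG2 transient-transfection format, cis-regulated reporter mRNA is quantified 24 h post-dosing by RT-PCR with capillary electrophoresis, fitted bidirectionally to DMSO baseline.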

[14] = ATG_M_19_TRANS: Attagene TRANS-FACTORIAL HepG2 Assay for M19 Transcription Factor (Internal Marker) (AID 2282974); details: HepG2 Attagene TRANS-FACTORIAL M19 internal marker reporter
Outline: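 Using RT-PCR and capillary electrophoresis, reporter mRNA from transiently transfected human HepG2 cells was quantified following 24 h exposure; activity was fitted in the positive direction against DMSO.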

[15] = target: Oxysterols receptor LXR-beta (Homo sapiens) (UniProt P55055); assay: ATG_LXRb_TRANS: Attagene TRANS-FACTORIAL HepG2 Assay for human Liver X Receptor beta (LXRb) (AID 2282981); details: HepG2 Attagene TRANS GAL4-LXRb reporter, mRNA
Outline: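 Measures induction of a Gal4-driven reporter transcript in HepG2 cells expressing an exogenous LXRb-Gal4 fusion. Cells are exposed to compound for 24 h before RNA isolation and RT-PCR with capillary electrophoresis detection.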

[16] = target: Nuclear receptor subfamily 4 group A member 2 (Homo sapiens) (UniProt P43354); assay: ATG_NURR1_TRANS: Attagene TRANS-FACTORIAL HepG2 Assay for human Nuclear Receptor Related Protein 1 (NURR1) (AID 2282985); details: HepG2 Attagene TRANS reporter, mRNA readout
Outline: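 Chimeric NR-Gal4 fusion activity measured in HepG2 after 24 h treatment. Reporter transcripts detected by RT-PCR and capillary electrophoresis fluorescence; positive-direction curve fitting against DMSO.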

[17] = ATG_GAL4_TRANS: Attagene TRANS-FACTORIAL HepG2 Assay for GAL4 (Internal Marker) (AID 2282976); details: HepG2 Attagene TRANS GAL4 internal marker reporter
Outline: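 Liver HepG2 line bearing multiplexed GAL4-UAS reporter constructs; 24 h chemical treatment. Transcripts were quantified as fluorescent fragments on capillary electrophoresis after RT-PCR and HpaI cut, with activity fitted upward from DMSO.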

Measured: outcome

Hepatocyte nuclear factor 4-alpha (Homo sapiens), sequence (P41235 whole entry, looked up, the tested form may be a part): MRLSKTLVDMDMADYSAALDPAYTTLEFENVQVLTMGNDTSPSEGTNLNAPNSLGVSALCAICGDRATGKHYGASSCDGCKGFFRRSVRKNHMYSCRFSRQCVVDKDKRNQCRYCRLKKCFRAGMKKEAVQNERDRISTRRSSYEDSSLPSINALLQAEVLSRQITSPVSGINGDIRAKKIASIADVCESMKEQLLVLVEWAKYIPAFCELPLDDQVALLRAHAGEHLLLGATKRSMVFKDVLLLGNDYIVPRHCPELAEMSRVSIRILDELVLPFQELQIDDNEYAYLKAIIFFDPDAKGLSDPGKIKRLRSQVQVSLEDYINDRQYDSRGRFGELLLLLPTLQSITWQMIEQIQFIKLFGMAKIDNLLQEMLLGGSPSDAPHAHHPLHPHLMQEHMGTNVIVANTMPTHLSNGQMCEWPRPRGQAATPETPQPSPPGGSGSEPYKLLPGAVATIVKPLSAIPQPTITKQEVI
Transcriptional activator Myb (Homo sapiens), sequence (P10242 whole entry, looked up): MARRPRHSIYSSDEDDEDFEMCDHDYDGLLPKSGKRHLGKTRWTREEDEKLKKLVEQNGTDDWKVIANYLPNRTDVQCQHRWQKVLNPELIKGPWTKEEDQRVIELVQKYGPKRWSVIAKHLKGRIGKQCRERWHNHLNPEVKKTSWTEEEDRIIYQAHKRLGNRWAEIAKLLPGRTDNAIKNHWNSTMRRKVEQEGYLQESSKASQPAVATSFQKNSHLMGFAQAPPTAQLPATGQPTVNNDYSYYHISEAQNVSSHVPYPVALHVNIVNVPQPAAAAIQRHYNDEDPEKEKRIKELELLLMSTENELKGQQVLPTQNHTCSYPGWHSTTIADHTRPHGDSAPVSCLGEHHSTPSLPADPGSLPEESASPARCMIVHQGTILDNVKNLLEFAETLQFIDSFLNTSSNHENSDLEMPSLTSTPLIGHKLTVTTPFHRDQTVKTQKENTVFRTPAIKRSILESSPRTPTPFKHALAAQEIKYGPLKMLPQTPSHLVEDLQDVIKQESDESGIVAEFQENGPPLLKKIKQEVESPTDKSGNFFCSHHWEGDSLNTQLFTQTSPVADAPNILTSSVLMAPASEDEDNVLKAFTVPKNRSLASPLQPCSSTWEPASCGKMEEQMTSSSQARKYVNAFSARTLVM
X-box-binding protein 1 (Homo sapiens), sequence (P17861 whole entry, looked up): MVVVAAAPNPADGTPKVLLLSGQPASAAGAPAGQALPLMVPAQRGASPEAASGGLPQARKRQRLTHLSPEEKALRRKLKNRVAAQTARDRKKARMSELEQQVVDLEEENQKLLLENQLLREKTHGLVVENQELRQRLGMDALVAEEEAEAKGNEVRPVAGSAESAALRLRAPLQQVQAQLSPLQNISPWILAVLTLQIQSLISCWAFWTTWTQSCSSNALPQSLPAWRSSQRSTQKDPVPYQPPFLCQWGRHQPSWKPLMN
Nuclear receptor subfamily 1 group I member 3 (Homo sapiens), sequence (Q14994 whole entry, looked up, the tested form may be a part): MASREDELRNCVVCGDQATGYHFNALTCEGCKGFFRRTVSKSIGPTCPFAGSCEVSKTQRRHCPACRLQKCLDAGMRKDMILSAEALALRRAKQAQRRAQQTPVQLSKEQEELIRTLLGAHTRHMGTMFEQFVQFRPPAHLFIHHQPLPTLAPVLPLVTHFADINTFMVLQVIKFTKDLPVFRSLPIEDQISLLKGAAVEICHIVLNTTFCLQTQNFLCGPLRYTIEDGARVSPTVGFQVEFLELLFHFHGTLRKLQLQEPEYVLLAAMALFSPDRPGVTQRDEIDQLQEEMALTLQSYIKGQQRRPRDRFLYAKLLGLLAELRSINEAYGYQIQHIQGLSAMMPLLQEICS
Steroid hormone receptor ERR1 (Homo sapiens), sequence (P11474 whole entry, looked up, the tested form may be a part): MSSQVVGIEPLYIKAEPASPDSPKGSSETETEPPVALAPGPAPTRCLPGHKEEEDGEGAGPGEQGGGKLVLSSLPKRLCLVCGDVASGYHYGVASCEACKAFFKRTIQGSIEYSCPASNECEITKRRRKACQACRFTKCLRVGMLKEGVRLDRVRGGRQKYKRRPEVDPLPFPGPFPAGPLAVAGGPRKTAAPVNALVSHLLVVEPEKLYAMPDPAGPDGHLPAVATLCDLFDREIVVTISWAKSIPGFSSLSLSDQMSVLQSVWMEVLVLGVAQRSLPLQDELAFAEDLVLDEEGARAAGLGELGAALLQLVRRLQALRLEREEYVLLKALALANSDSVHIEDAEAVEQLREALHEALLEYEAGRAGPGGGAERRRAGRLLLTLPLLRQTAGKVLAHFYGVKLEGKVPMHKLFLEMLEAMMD
Nuclear receptor subfamily 4 group A member 2 (Homo sapiens), sequence (P43354 whole entry, looked up, the tested form may be a part): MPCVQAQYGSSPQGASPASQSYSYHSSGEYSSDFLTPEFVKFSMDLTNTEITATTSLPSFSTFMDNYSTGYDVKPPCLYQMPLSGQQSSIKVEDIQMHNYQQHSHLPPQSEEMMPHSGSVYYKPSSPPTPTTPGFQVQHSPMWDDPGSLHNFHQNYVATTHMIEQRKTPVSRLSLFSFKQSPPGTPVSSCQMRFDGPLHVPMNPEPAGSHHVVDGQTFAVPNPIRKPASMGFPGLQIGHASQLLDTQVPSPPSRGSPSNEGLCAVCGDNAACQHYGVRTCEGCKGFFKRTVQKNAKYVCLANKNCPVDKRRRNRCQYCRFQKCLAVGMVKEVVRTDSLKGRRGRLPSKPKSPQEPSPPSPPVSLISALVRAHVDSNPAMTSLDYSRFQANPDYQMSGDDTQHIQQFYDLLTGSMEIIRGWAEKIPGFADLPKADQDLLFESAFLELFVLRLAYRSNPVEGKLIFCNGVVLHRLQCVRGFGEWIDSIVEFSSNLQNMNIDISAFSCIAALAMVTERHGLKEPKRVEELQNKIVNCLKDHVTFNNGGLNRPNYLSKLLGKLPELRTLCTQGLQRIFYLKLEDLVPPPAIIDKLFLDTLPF
Oxysterols receptor LXR-alpha (Homo sapiens), sequence (Q13133 whole entry, looked up, the tested form may be a part): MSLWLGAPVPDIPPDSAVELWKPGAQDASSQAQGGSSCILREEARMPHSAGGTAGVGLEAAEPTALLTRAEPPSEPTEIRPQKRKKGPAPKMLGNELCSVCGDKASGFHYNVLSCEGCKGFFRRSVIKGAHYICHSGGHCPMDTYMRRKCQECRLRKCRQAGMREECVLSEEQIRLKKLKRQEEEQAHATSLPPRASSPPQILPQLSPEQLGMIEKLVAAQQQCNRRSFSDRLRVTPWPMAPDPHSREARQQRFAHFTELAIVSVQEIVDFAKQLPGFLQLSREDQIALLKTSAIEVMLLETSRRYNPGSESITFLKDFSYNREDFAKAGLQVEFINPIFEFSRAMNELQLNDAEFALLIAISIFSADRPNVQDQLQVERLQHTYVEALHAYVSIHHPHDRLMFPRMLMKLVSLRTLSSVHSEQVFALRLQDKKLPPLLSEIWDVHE
Androgen receptor (Homo sapiens), sequence (P10275 whole entry, looked up, the tested form may be a part): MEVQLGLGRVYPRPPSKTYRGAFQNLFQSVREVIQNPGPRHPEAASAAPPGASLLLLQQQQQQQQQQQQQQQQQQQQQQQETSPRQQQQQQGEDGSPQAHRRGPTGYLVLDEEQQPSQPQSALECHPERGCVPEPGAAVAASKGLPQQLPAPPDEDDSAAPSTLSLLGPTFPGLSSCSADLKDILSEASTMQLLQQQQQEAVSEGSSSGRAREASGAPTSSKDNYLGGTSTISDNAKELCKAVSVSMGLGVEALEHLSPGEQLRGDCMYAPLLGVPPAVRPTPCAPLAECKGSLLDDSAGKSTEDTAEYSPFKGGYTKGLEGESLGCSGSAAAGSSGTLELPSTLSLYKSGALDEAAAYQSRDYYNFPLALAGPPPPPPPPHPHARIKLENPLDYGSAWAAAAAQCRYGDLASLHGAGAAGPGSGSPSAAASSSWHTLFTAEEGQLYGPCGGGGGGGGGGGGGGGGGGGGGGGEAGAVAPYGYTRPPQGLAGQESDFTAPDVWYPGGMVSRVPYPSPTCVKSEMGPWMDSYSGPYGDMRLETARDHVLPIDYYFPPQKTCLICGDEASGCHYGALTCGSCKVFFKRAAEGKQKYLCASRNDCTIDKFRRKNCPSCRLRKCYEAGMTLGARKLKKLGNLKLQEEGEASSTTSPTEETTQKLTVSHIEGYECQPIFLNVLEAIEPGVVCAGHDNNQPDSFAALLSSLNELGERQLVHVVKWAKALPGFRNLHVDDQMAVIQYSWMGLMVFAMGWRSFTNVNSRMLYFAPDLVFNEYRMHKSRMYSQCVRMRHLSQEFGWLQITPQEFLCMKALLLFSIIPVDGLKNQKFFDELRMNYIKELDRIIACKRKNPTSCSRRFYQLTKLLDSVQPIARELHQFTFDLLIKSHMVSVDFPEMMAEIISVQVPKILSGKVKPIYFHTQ
Oxysterols receptor LXR-beta (Homo sapiens), sequence (P55055 whole entry, looked up, the tested form may be a part): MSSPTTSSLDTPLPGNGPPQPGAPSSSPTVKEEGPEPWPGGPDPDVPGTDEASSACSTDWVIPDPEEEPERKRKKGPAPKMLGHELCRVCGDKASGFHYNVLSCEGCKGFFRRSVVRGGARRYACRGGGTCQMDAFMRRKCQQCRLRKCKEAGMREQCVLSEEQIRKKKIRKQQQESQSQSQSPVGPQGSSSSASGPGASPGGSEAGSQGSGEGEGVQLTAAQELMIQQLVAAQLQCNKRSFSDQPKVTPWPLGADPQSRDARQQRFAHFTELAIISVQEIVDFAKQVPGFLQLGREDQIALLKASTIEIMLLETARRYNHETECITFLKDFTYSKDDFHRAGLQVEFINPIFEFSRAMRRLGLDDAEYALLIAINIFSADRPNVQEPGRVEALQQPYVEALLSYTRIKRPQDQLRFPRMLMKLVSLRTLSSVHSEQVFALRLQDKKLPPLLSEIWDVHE

COP(=O)(OC)OC
not listed: [14] | [15] | [16] | [17]
inactive: all other assays above

COC(=O)c1sccc1S(=O)(=O)NC(=O)Nc1nc(C)nc(OC)n1
not listed: [5] | [7] | [8] | [10] | [11] | [12] | [17]
inactive: all other assays above

O=c1[nH]c(=O)[nH]c(=O)[nH]1
not listed: [11] | [15] | [17]
inactive: all other assays above

COc1cc(OC)nc(NC(=O)NS(=O)(=O)c2ncccc2C(=O)N(C)C)n1
not listed: [5] | [7] | [8] | [9] | [14] | [15] | [16]
inactive: all other assays above

CC(=O)C(Cl)C(=O)N(C)C (stereo not given)
not listed: [5] | [7] | [8] | [17]
inactive: all other assays above

— PubChem BioAssay (EPA / NIEHS)
